Bioassay records: PubChem, National Center for Advancing Translational Sciences (NCATS)
Marburg entry inh: inhibitors of Marburg virus binding or cell entry; Potency, µM (series often up to 37.8 µM), usual class: inhibitors; Marburg virus pseudotyped entry inhibition, cell reporter; 300,000 tested, 1.8% active; AID 540276; calls by dose curve; tested in HEK293 cells
LASV entry inh: Lassa virus entry inhibition; Lassa virus pseudotype entry inhibition, cell reporter; Potency, µM (highest dose often 37.9 µM), usual class: inhibitors; 300,000 tested, 1.2% active; AID 540256; calls by dose curve; tested in HEK293 cells; further: nearly all actives have a fitted effect of over 50% in size
FMDV antiviral: foot and mouth disease virus antiviral activity. FMDV antiviral cell-based qHTS. Potency, µM (series often up to 57.9 µM), most hits filed as inhibitors. 410,000 tested, 1.2% active. AID 1159524; calls by dose curve; tested in HEK293T cells; further: read-out not given here; nearly all actives have a fitted effect of over 45% in size
Shiga inhibitor: inhibitors of Shiga toxin in Vero cells | 290,000 tested, 9.2% active | AID 2315 | inhibition, % at 38.7 µM | Vero cells, Shiga toxin protein synthesis inhibition reporter; in the data active means inhibition mostly above about 28%, no sharp cut-off; inactive means mostly below about 43%
HCV inhibitor: blocks hepatitis C virus; Potency, µM (titrated, usually from 41.8 µM), actives largely listed as inhibitors; Huh7.5.1 HCVcc-Cre infection, luciferase reporter, 44 h; 340,000 tested, 3.4% active; active means well fitted inhibition curve with a large enough effect; inconclusive means small, poorly fitted or top-dose-only effect, or another doubt; inactive means no such curve, though single readings can be large or run the other way
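Cells (1,000/well) were plated 4 h before compound, then infected with HCVcc-Cre virus (~0.5 moi). After 44 h further culture, infection was read as luciferase luminescence following a 15 min substrate incubation at room temperature.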
Cycloheximide cs: counter-screen hit for Shiga toxin inhibitors, cycloheximide. cell reporter, cycloheximide protein synthesis inhibition counterscreen. max response, %. 300,000 tested, 12% active. AID 2314; in the data active means max response mostly above about 13%, no sharp cut-off; inactive means mostly below about 14%; further: read at 38.3 µM for the half of the compounds with a filed dose
Hits are given with their value; n = inactive; u = inconclusive; x = no result shown; + = active, no number. Sampled rows, rich in hits. Any-hit rate of the full collection: about 13%.

SMILES | Marburg entry inh | LASV entry inh | FMDV antiviral | Shiga inhibitor | HCV inhibitor | Cycloheximide cs
CC1Sc2ccc(S(=O)(=O)N3CCC(C(=O)NCc4ccc(Cl)cc4)CC3)cc2NC1=O (centres undefined) | u | n | u | n | u | n
COc1cccc(Nc2nc3ccccc3n3cnnc23)c1 | x | x | n | n | u | 14.5
CN(C)CCCN(C(=O)c1ccc(S(=O)(=O)N2CCCCCC2)cc1)c1nc2ccc(F)cc2s1 | u | u | n | n | u | n
Cc1ccc(CNC(=O)C2CCC(CNc3nc(=S)[nH]c4ccccc34)CC2)cc1 (centres undefined) | 3.5µM | n | n | n | u | n
CCNC(=S)N(CCO)Cc1cc2cc3c(cc2[nH]c1=O)OCO3 | x | x | n | x | n | n
O=C(CCCN1C(=O)c2cccc3cccc(c23)C1=O)N1CCN(c2ccccc2O)CC1 | u | 7.9µM | n | n | n | n
ClC1=C(Cl)C2(Cl)C3C4C=CC(C4)C3C1(Cl)C2(Cl)Cl (centres undefined) | x | x | n | x | x | x
Clc1cccc(Cc2c(-c3ccco3)nc3ccc(Cl)cn23)c1 | x | x | 39.8µM | x | x | x
CCC1(CC)Nc2ccccc2C(=O)N1c1ccc(OC)cc1 | x | x | n | 36 | n | 33
CCc1oc2ccccc2c1C(=O)CCN1CCCCC1 | n | u | n | n | n | n
COc1ccccc1NC(=O)c1nnn(-c2ccc(F)cc2)c1C | u | n | n | x | x | x
Cc1ccc(C)c(S(=O)(=O)N2CCCC2CNC(=O)C(=O)NCCN2CCOCC2)c1 (centres undefined) | n | n | n | x | n | x
COc1ccc(-n2nc(C(=O)Nc3nc4ccc(OC)cc4s3)c3ccccc3c2=O)cc1 | n | n | n | n | n | n
CC1CCC(NC(=O)CCc2cn(Cc3ccc(F)cc3)c3ccccc23)CC1 (centres undefined) | x | u | n | x | x | x
O=C(CCSCCC(=O)NN=Cc1ccccc1O)NN=Cc1ccccc1O | u | n | n | x | n | x
CCOc1ccc(-c2nnc(SCC(=O)N3CCOCC3)o2)cc1 | u | n | n | 69 | n | 24
O=C(Nc1ccccc1Cl)C1Cc2ccccc2O/C1=N\O (centres undefined) | x | x | n | 87.3 | n | 43.8
O=c1c(O)c(-c2ccc(O)cc2)oc2cc(O)cc(O)c12 | x | x | n | x | 6.3µM | x
O=C(NCC1(N2CCOCC2)CCCCC1)c1ccc(Cl)c(S(=O)(=O)NCc2ccco2)c1 | n | n | n | n | n | n
O=S(=O)(Nc1ccc(C(O)(C(F)(F)F)C(F)(F)F)cc1)c1ccc(Cl)c2nonc12 | x | x | 35µM | x | x | x
Cc1ccc(C)c(NC(=O)COC(=O)c2ccc[n+]([O-])c2)c1 | n | u | n | x | n | x
Cc1ccccc1CC(=O)Nc1cc(C(C)(C)C)on1 | n | n | n | n | n | 9.7
O=c1nc(N/N=C/c2ccccn2)cn[nH]1 | u | 3.55µM | n | 125.3 | u | 45.9
Cc1c(OCC(=O)NCC(O)c2ccccc2)ccc2c3c(c(=O)oc12)CCCC3 (centres undefined) | x | x | u | n | u | n
Nc1cc(OC(=O)c2ccc(F)cc2)nn1S(=O)(=O)c1ccc(F)cc1 | n | 2µM | n | n | n | n
SMILES | Marburg entry inh | LASV entry inh | FMDV antiviral | Shiga inhibitor | HCV inhibitor | Cycloheximide cs
c1ccc2nc(N3CCOCC3)c(N3CCOCC3)nc2c1 | n | n | n | n | n | n
CCOc1[nH]n(-c2ccc(Cl)cc2)c(=O)c1C=NCC(=O)OC | x | x | n | n | n | n
COc1ccccc1CNC(=O)CN(C)S(=O)(=O)c1ccc(Br)s1 | n | n | n | 56.9 | n | 20.9
O=C(CC(=O)Nc1ccc(Cl)cc1Cl)Nc1ccc(Cl)cc1Cl | u | n | n | n | n | n
Cc1nc(N2CCN(S(=O)(=O)c3ccc(Br)cc3)CC2)c2c(C)c(C)sc2n1 | u | n | u | n | u | n
FC(F)(F)c1ccccc1NC(=S)NN=C1CCCCCC1 | n | n | n | n | u | 33
CCOc1ccc(S(=O)(=O)Nc2ccc(C(=O)N3CCCC3)cc2)cc1C(N)=O | x | x | n | n | n | n
O=Cc1cn(-c2ccccc2)nc1-c1cc2cc(O)ccc2oc1=O | n | n | n | n | n | n
COc1ccc(C2(O)CCN(C(=O)c3ccc4c(c3)OCO4)CC2)cc1 | u | n | n | n | n | n
Cc1ccc(-c2csc3nc(SCC(N)=O)n(Cc4ccccc4)c(=O)c23)cc1 | u | n | 32µM | n | u | n
O=S(=O)(CC(CN1CCOCC1)N1CCOCC1)c1ccccc1 (centres undefined) | x | x | n | n | n | n
Cn1c(N2CCN(c3ccccn3)CC2)nc2c1c(=O)n(Cc1ccc(Cl)cc1)c(=O)n2C | n | n | 20µM | n | n | n
Cc1ccc(NC(=S)NCc2cccs2)c(C)c1 | n | n | n | n | n | n
Cc1ccccc1N=C1SC(CC(=O)Nc2ccc3ccccc3c2)C(=O)N1Cc1ccccn1 (centres undefined) | u | 16.4µM | u | n | 10µM | 29.2
O=C(NNC(=O)[C@@H]1CCCC[C@@H]1C(=O)O)Nc1ccccc1 | n | u | n | 65 | n | 15
CC(=O)C1=C(O)C(=O)N(c2ccc(Br)cn2)C1c1ccc(Br)cc1 (centres undefined) | x | x | n | 92.7 | n | 20.7
CC(=O)c1cccc(NC(=S)NC(=O)c2ccc(C)cc2Cl)c1 | x | x | n | 90 | n | 38
O=C(CCl)Nc1ccc(N=Nc2ccccc2)cc1 | u | u | n | 106 | n | 128
COC(=O)C1CN(C(=O)c2ccc(OC(F)F)cc2)c2ccccc2O1 (centres undefined) | n | n | n | n | n | n
COc1cc(C(=O)OCC(=O)N(CC(C)C)C2CCS(=O)(=O)C2)cc(OC)c1C (centres undefined) | x | x | n | x | n | x
CCc1nnc(NC(=O)CSc2ccc(-c3ccc(C)cc3)nn2)s1 | n | u | n | n | n | n
O/C(=C\c1nc2ccccc2[nH]1)c1cccs1 | n | u | n | 87 | n | 28
CCOC(=O)C1CCN(C(=O)c2ccccc2NS(=O)(=O)c2ccc(F)cc2)CC1 | u | n | n | n | n | n
COc1ccc(CCNC(=O)CN2C(=O)CSc3ccc(S(=O)(=O)N4CCOCC4)cc32)cc1OC | x | x | n | n | n | n
O=C(c1ccc(-c2cccc(C(F)(F)F)c2)o1)N1CCOCC1 | u | n | n | 74 | u | 37
SMILES | Marburg entry inh | LASV entry inh | FMDV antiviral | Shiga inhibitor | HCV inhibitor | Cycloheximide cs
Cc1ccccc1OCc1nc2ccccc2n1C | x | x | n | x | n | 32
O=C(Nc1cccc(O)c1)c1c(O)c2ccccc2[nH]c1=O | x | x | n | 38 | n | 48
Cn1c(=O)cc(OCCCC(=O)NCc2ccc(F)cc2Cl)c2ccccc21 | u | n | n | n | n | n
CC(C)(C)NC(=O)CSc1nc(-c2ccc(F)cc2)cs1 | u | u | n | 83 | u | 32
N#Cc1ccccc1NC(=O)Cn1cnc2onc(-c3cccc(F)c3)c2c1=O | x | n | n | x | x | x
CN(CCc1ccccn1)C(=O)Nc1ccc(C(C)(C)C)cc1 | n | n | n | n | u | 20
CC(C)(C)C(=O)NC(=S)N1CCc2ccccc21 | x | x | n | n | n | n
C1CCCN(c2nc3nonc3nc2N2CCCCCC2)CC1 | n | n | n | n | n | n
